# p-CIP stab down – p/CIP-EGFP fusion destabilizers, primary screen, fluorescence, F442A cells; Q05BA5; 16 h; decrease of EGFP signal, % at 10 µM; hit rate 0.01% among 290,000;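 active means EGFP signal decrease of at least 30% at 10 µM or well 3 SD below plate mean, unless failing retest; inactive means the rest, including hits failing retest or dose response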
# Target sequence (Q05BA5 1-1403): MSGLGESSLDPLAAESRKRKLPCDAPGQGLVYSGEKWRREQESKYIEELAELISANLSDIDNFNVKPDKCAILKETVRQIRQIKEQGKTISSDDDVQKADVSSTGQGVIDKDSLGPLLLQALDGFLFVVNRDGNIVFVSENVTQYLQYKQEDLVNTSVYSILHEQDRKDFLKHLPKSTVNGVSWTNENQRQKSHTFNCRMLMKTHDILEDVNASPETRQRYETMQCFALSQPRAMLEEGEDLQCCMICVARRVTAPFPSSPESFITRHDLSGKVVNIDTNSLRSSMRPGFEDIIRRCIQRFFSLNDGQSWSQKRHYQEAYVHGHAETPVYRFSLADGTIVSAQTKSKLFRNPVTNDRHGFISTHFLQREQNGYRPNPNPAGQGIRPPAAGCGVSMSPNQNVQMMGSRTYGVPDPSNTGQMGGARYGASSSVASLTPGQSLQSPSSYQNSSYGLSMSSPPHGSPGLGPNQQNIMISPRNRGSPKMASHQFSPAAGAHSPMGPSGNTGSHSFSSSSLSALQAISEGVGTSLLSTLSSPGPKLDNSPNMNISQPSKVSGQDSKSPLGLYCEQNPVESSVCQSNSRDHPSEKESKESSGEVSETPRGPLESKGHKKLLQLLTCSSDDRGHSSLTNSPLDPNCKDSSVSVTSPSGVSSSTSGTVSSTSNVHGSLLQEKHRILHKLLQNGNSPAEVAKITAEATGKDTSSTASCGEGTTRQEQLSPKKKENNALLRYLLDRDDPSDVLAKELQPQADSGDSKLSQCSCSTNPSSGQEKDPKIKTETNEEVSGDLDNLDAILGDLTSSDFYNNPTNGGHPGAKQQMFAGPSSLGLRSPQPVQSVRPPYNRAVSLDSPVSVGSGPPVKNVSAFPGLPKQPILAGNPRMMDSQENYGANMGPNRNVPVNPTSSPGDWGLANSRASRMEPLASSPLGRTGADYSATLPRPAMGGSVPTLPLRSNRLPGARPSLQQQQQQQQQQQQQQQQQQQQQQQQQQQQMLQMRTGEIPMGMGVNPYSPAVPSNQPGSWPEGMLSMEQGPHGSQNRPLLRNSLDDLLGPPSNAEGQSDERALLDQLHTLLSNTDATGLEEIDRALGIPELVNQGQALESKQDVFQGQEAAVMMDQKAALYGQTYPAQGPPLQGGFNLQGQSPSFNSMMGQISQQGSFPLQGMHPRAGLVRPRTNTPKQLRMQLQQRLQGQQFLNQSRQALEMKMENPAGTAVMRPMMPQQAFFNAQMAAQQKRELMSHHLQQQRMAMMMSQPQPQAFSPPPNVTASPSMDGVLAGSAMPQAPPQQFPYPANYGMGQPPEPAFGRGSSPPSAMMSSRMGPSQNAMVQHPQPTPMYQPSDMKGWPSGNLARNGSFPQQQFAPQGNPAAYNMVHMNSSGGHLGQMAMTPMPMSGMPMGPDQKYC
# MPTP inh – mitochondrial permeability transition pore inhibitors, primary screen, biochemical, isolated mouse mitochondria, absorbance; Ca2+ swelling absorbance, 30 min; inhibition, % at 10 µM; hit rate 1.4% among 360,000; AID 602449, 2012;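 active means inhibition of 50% or more, scaled per plate between neutral and stimulator controls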;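 further: 0% = DMSO wells given calcium and 100% = 1 mM EGTA wells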
# beta cell repl – inducers of MIN6 beta-cell proliferation, primary screen, ATP luminescence, uHTS | MIN6 cells proliferation, ATPlite luminescence, 48 h; cells starved in 0.2% serum; 100% = growth in 10% serum | proliferation, % at 10 µM | hit rate 0.29% among 330,000;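 active means compounds whose signal lies at least 3.5 SD above the mean of all wells on their plate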;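 further: 0% = DMSO-treated cells in low-serum medium and 100% = 10% serum control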
# GRIN3A LBD mod – binders of NR3A ligand-binding domain, primary screen, biophysical, differential scanning fluorimetry, uHTS; Glutamate receptor ionotropic, NMDA 3A (GRIN3A) ligand-binding domain; NR3A LBD differential scanning fluorimetry, Tm shift; 0% = protein alone, 100% = glycine-bound protein; Tm shift relative to glycine control, % at 25 µM; hit rate 2.5% among 340,000;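 active means melting temperature shift of at least 10% of the positive control shift, at one fixed dose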
# FAS-TE inh – FAS thioesterase domain inhibitors, primary screen, biochemical, fluorescence intensity, uHTS; inhibition, % at 15 µM; Fatty acid synthase (Homo sapiens), P49327; hit rate 0.67% among 360,000; recombinant FAS-TE, OMFH fluorogenic substrate, fluorescence endpoint; AID 602261, 2012;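 active means compounds whose normalised, plate-corrected inhibition of enzyme fluorescence in the single-dose primary screen is 50% or more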;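 further: 0% = DMSO with enzyme and 100% = substrate without enzyme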
# * = called active by the depositor; / = not tested or not shown. A selection: hits, their analogues and other compounds. The true share with any hit is near 4.1%.
SMILES,p-CIP stab down,MPTP inh,beta cell repl,GRIN3A LBD mod,FAS-TE inh
CCOc1ccc2nc(N/C(N)=N/C(=S)Nc3ccc(OC)cc3)nc(C)c2c1,-7,-2,-2,27*,44
CCCS(=O)(=O)NC(=O)C1(C)CCCN(C(=O)c2cc(C)nn2C(C)(C)C)C1 (stereo not given),/,0,/,/,-3
CC(C)(C)c1ccc(S(=O)(=O)NC(=O)C2(C)CCN2C(=O)C2(c3ccc(Cl)cc3)CC2)cc1 (stereo not given),/,2,/,/,-5
Clc1cccc(-c2sc(Nc3ccccc3)n[n+]2-c2ccccc2)c1Cl,-4,45,-3,2,-132
Nc1nonc1N/N=C\c1ccccc1,-2,6,0,18*,1
CC(=O)c1cccc(NC(=O)C2Cc3c(-c4ccco4)ccnc3O2)c1 (stereo not given),/,-2,/,/,1
Cc1nc(C(F)(F)F)ccc1C(=O)N1CCCC(C(=O)O)CC1 (stereo not given),/,0,/,/,-7
O=C1CC2(CCN(C(=O)c3c(F)cccc3F)CC2)Oc2ccccc21,/,-1,7,-2,-5
COc1ccccc1C1NC(=O)CS1 (stereo not given),0,-1,1,14*,-10
O=C(COC(=O)c1ccccc1O)Nc1ccc2ccccc2c1,/,-2,-3,15*,-2
CC(C)NC(=S)N=Nc1c(O)[nH]c2ccc([N+](=O)[O-])cc12,-7,-4,-4,18*,16
CCCOc1ccc(-c2cn3ccccc3n2)cc1,-5,1,-6,-15,-3
COc1ccc(/C=N/Nc2ccc([N+](=O)[O-])cc2)cc1O,-5,2,2,27*,-13
CCc1nc2c(OCCn3cccc3)cccn2c1N(C)C(=O)CC(C)C,/,0,/,/,-7
COc1cccc(/C=N/Nc2ccc([N+](=O)[O-])cc2)c1O,-9,2,0,36*,2
CC(C)OCCCNC(=O)Nc1cccc2ccccc12,-12,-1,-3,1,-3
COc1ccc(CN2C(=O)CN(S(C)(=O)=O)CC2(C)C(=O)Nc2c(C)cccc2C)cc1OC (stereo not given),/,0,/,/,/
C=CCN(Cc1nc(-c2ccccc2)no1)C(=O)c1ccoc1C,-4,-2,1,14*,4
CCc1c(-c2ccccc2OC)ncn1Cc1cccc(-c2ccccc2)c1,/,5,/,/,/
N#CCC(=O)N/N=C/c1cc(Br)ccc1OCc1cccc2ccccc12,10,0,-6,20*,9
Cn1nc(C(C)(C)C)cc1C(=O)N1CCCCC1c1cc(C(=O)NCc2ccc(F)cc2)no1 (stereo not given),/,2,/,/,4
CC(=O)c1cccc(NC(=O)C(OC(=O)c2ccccc2NS(=O)(=O)c2cccs2)c2ccccc2)c1 (stereo not given),0,43,-2,30*,30
O=C(O)c1ccc(Cl)cc1Nc1nc2cc(Cl)ccc2o1,-10,6,/,14*,43
CC(=O)N1CC[n+]2c(-c3ccc(Cl)cc3)csc21,-2,1,-3,20*,-140
CC1(C(=O)NS(=O)(=O)c2cccc(C#N)c2)CCN1C(=O)c1ccccc1 (stereo not given),/,-1,/,/,-3
SMILES,p-CIP stab down,MPTP inh,beta cell repl,GRIN3A LBD mod,FAS-TE inh
CC(C)Cn1nc(NC(=O)C2CCCO2)c2cc3ccccc3nc21 (stereo not given),-11,-1,6.5*,0,1
Cc1ccc(O)c(-c2cc(-c3cccc(F)c3)n[nH]2)c1,-2,46,-5,12*,17
Cc1c(Cl)cccc1NC(=S)N(CCCN1CCOCC1)Cc1cccs1,-9,-1,4,17*,12
N#C/C(=C/c1ccc(-c2ccc(S(N)(=O)=O)cc2)o1)C(=O)Nc1ccccc1,-2,4,-3,23*,0
CCN(CC)c1ccc(C(=C2C=CC(=[N+](CC)CC)C=C2)c2ccccc2)cc1,/,-9,/,-88,82*
Cc1ccc(NC(=O)CCNC(=O)c2ccccc2Cl)cc1S(=O)(=O)N1CCCCCC1,/,-1,-2,-2,0
CCOC(=O)c1sc2nc(C)nc(N3CCCCC3C)c2c1C (stereo not given),-9,2,-2,2,22
Cc1nc(C)c(-c2csc(Nc3ccc(S(N)(=O)=O)cc3)n2)s1,0,1,0,32*,0
O=C(Nc1ccc(Cl)c(Cl)c1)OCc1cnc(Cl)s1,-6,9,-3,12*,43
O=C(Nc1cccc(C(F)(F)F)c1)c1cccc(NS(=O)(=O)c2ccc(O)c(C(=O)O)c2)c1,-14,3,0,32*,11
CC1CCCCN1C(=S)Nc1ccc(S(=O)(=O)N2CCCCC2)cc1 (stereo not given),/,0,/,/,-1
Clc1ccc2nc(-c3ccncc3)cc(-c3ccccc3)c2c1,-8,-1,-4,24*,0
COc1ccc(C(=O)c2ccc3oc(-c4ccc(OC)cc4)c(-c4ccc(O)cc4)c3c2)cc1,/,0,-6,11*,18
CC(C(=O)Nc1cccnc1)c1ccc([N+](=O)[O-])cc1 (stereo not given),5,0,2,-1,-6
CC1=Nc2ccccc2/C1=C/c1sc(=O)n(CC(=O)N2CCCC2)c1O,6,1,-1,-1,2
NS(=O)(=O)c1ccc(NS(=O)(=O)c2ccc(NC(=O)c3ccc(-c4ccccc4)cc3)cc2)cc1,8,2,-1,23*,0
Cc1ccsc1C(=O)N1CCCC(N2CCN(c3cccc(Cl)c3)CC2)C1 (stereo not given),-1,1,2,-1,3
Cc1ccc(-n2[nH]c(C)c(C=NC34CN5CN(CN(C5)C3)C4)c2=O)cc1C,-11,-2,-4,3,-9
O=C(Nc1nccs1)c1csc([C@H]2C[C@H](O)[C@@H](CO)O2)n1,/,0,/,/,-4
CC(=O)Nc1cc(-c2ccc(N(C)C)cc2)cn2c(-c3ccc(F)c(Cl)c3)cnc12,/,0,/,/,-10
COc1cccc(/C=C2\SC(=O)NC2=O)c1OCc1ccc(C(=O)O)cc1,-5,1,2,15*,-7
